# About 37,000 (12%) of roughly 300,000 compounds were called active. No stated cut-off is given here; in the data, active means max response mostly above about 13% (no sharp cut-off); inactive means mostly below about 14%. Only a selection was taken, and actives are over-represented in it overall.
# Assay: Cycloheximide Counterscreen for Small Molecule Inhibitors of Shiga Toxin; further: read at 38.3 µM for the half of the compounds with a filed dose; 0% is about no effect
# Conditions: cell reporter, cycloheximide protein synthesis inhibition counterscreen; hits give high values
row,SMILES,max response
1,Cc1ccccc1Nc1nc(N)nc(CN2CCN(c3ccccn3)CC2)n1,0.552% (inactive)
2,CC(=O)N1CCC(C(=O)Nc2nc(-c3ccccc3)ns2)CC1,0.624% (inactive)
3,CCCn1nc(C(=O)Nc2ccc3nc(C)sc3c2)c2ccccc2c1=O,2.94% (inactive)
4,CN(C(=O)CN1C(=O)/C(=C/c2ccc(Cl)cc2)SC1=S)C1CCS(=O)(=O)C1 (configuration not stated),-10.5% (inactive)
5,CN(C)CCCNC(=O)c1ccc2[nH]c3ccccc3c2c1,-1.73% (inactive)
6,Cc1ccc(C(=O)Nc2nc(N)n(-c3ccccc3)n2)cc1,20.3% (active)
7,CCOc1ccc(NC(=O)NNC(=O)c2ccc(Cl)cc2Cl)cc1,-2.33% (inactive)
8,COc1ccc(N2C(=O)CN=C2Nc2cccc(C)c2C)cc1OC,1.91% (inactive)
9,COCCCn1c(SCC(=O)NC2CCCC2)nnc1-c1ccccc1,-2.3% (inactive)
10,O=C(c1ccncc1)c1ccc([N+](=O)[O-])cc1,-4.87% (inactive)
11,O=C(Nc1ccccc1)Nc1ccccc1C(=O)NCc1ccco1,12.3% (active)
12,COc1ccc(OC)c(NC(=S)N2CCc3ccccc3C2)c1,9.77% (inactive)
13,C=CCNc1nc(N)c([N+](=O)[O-])c(NC2CCCCC2)n1,-4.11% (inactive)
14,COC(=O)C1=C(O)/C(=C/c2ccc(OCC(=O)Nc3ccccc3)cc2)N=C1C,-5.16% (inactive)
15,O=C(CNCCC1=CCCCC1)Nc1ccccc1N1CCCCCC1,-4.26% (inactive)
16,COc1ccc(C(C(=O)NC2CCCCC2)N(C(=O)c2snc(C(N)=O)c2N)c2ccccc2OC)cc1 (configuration not stated),-4.3% (inactive)
17,CCC(C)(C)NC(=O)CN(C(=O)C(=O)Nc1ccc2c(c1)OCCO2)C(C)(C)CC,-5.87% (inactive)
18,Cc1cc(C)cc(OCC(=O)NNC(=O)c2cc3ccccc3oc2=O)c1,24.7% (active)
19,COc1ccc(-c2csc(Nc3ccccn3)n2)cc1,40.4% (active)
20,Nc1ccc(-c2nnc(-c3ccc(-c4ccccc4)cc3)o2)cc1,58% (active)
21,COC(=O)c1c(NC(=O)C(=O)N2CCCCC2)sc2c1CC(C)(C)OC2,-2.72% (inactive)

row,SMILES,max response
1,COC(=O)c1sccc1NC(=O)CCC1CCCC1,11% (inactive)
2,Cc1ccc(C(=O)NN(CCC#N)C2=NS(=O)(=O)c3ccccc32)cc1,0.601% (inactive)
3,COc1cc(C(=O)N2C(=O)c3cccc(N)c3C2=O)cc(OC)c1OC,2.15% (inactive)
4,Cc1cc2oc(=O)cc(CN3CCN(S(=O)(=O)c4cccs4)CC3)c2cc1C(C)C,-2.14% (inactive)
5,CCCOc1ccc(CNC(=O)C2CCN(c3nn4c(=O)cc(C)nc4s3)CC2)cc1,-3.96% (inactive)
6,COC(=O)c1ccc(NC(=O)Nc2ccc(C)cc2)cc1,25.1% (active)
7,O=C(O)C1CCCN1C1=NS(=O)(=O)c2ccccc21 (configuration not stated),-4.57% (inactive)
8,O=C(c1cn2ccccc2n1)N1CCc2c([nH]c3ccccc23)C1c1ccccn1 (configuration not stated),3.01% (inactive)
9,COc1ccccc1NC(=O)C1CCCN1S(=O)(=O)c1ccc(Cl)cc1 (configuration not stated),0.961% (inactive)
10,c1ccc(-c2cc(-c3ccccc3)[nH]n2)cc1,36.7% (active)
11,OCCN(Cc1ccccc1)Cc1ccc(Cl)cc1,-2.21% (inactive)
12,Cc1cccc(C(=O)Nc2ccc3c(c2)C(=O)N(CC(C)C)C3=O)c1,10.4% (inactive)
13,O=C(Nc1ccc(N2CCN(C(=O)c3ccccc3)CC2)c(Cl)c1)c1ncn[nH]1,-0.606% (inactive)
14,O=C(O)c1ccccc1NC(=O)c1ccccc1-c1ccccc1C(=O)O,1.58% (inactive)
15,COC(=O)c1ccc(NC(=O)c2cc(Cl)ccc2OC)cc1,0.237% (inactive)
16,CCOc1ccc(NC(=O)c2ccc(CSc3nnnn3C)cc2)cc1,20.2% (active)
17,O=C(Nc1ccc(Cl)cc1)Nc1ccc(C(=O)N2CCOCC2)cc1,15.1% (inactive)
18,CCn1c(SCC(=O)Nc2ccc3c(c2)OCCO3)nnc1C(C)C,-1.89% (inactive)
19,CN(Cc1ccccc1)C(=O)c1ccc(COc2ccccc2)cc1,7.81% (inactive)
20,CCOC(=O)Cc1csc(SCc2cc(=O)oc3cc(O)ccc23)n1,-1.72% (inactive)
21,Oc1ccccc1-c1cc(-c2ccc(Cl)cc2)n[nH]1,29% (active)

row,SMILES,max response
1,COc1ccc2[nH]c(C(=O)N/N=C/c3cc(OC)c(OC)c(OC)c3)cc2c1,13.6% (inactive)
2,CCc1ccc(CN(C)C(=O)CCc2nnc(-c3ccc(-c4ccccc4)cc3)o2)nc1,16.7% (active)
3,COc1ccc(CCNC(=O)C2CCCN(Cc3nc(-c4cccc(Cl)c4)oc3C)C2)cc1OC (configuration not stated),6.92% (inactive)
4,COc1ccc(COC(=O)c2ccc(Cl)c(S(=O)(=O)N3CCOCC3)c2)cc1F,6.51% (inactive)
5,CC(C(=O)NC1CCS(=O)(=O)C1)N1C(=O)/C(=C/c2ccc(Cl)cc2)SC1=S (configuration not stated),16.6% (inactive)
6,CN1CCN(CCCCOc2cccc3ccccc23)CC1,2.51% (inactive)
7,O=C(Nc1ccncc1)c1c(F)cccc1F,14.2% (inactive)
8,CC(=O)Nc1ccc(S(=O)(=O)Oc2ccc(Br)cc2C(=S)N2CCOCC2)cc1,-3.27% (inactive)
9,CCS(=O)(=O)Nc1ccc(C(=O)NCCSc2ccccc2)cc1,30% (active)
10,O=C(Nc1cc(N2CCOCC2)ncn1)NC1(C(F)(F)F)Oc2ccc(Cl)cc2O1 (configuration not stated),45.4% (active)
11,CN(C(=O)c1ccno1)c1nnc(-c2cccnc2)s1,7.05% (inactive)
12,COc1ccc(N2CCN(C(=O)c3ccc4c(Cl)c5c(nc4c3)CCCC5)CC2)cc1,-3.2% (inactive)
13,CCOc1ccc(C(=O)Nc2ccncc2)cc1,23.7% (active)
14,CCOc1ccc(-n2c(SCC(=O)Nc3ccc(OC)cc3)nc3sc4c(c3c2=O)CCN(C)C4)cc1,-3.77% (inactive)
15,Cc1ccc2c(c1)-c1c(ssc1=S)C(C)(C)N2C(=O)CN1C(=O)c2ccccc2C1=O,-4.7% (inactive)
16,COc1cccc(NC(=O)c2ccc(S(=O)(=O)N(C)C)cc2)c1,9.95% (inactive)
17,Cc1ccnc(N2CCCC(C(=O)NC3CC3)C2)n1 (configuration not stated),-3.55% (inactive)
18,COc1cc(OC)c(OC)cc1CN1CCN(C(=O)c2cccc3ccccc23)CC1,-0.856% (inactive)
19,CC1CN(C(=O)CCC(=O)NCc2cccnc2)c2ccccc2O1 (configuration not stated),0.76% (inactive)
20,CC(=C1C(=O)c2ccccc2C1=O)N1CCN(c2ccccn2)CC1,4.62% (inactive)

# From PubChem BioAssay AID2314 (National Center for Advancing Translational Sciences (NCATS), 2010)
